What was measured:
Experiment in all cases: SELEX-seq (CSI, HT-SELEX, round 3); SELEX-seq: 1x PBS (10 mM phosphate, 137 mM NaCl, 2.7 mM KCl) pH 7.6, 2.5 mM DTT, 50 ng/ul poly dI-dC, 0.1% BSA, 50 nM biotinylated bZIP (1:3 with partner for heterodimers), 100 nM library, room temperature, 1 h, 3 rounds; high values mean tight binding
Settings in all cases: protein: recombinant;recombinant; copies: 1;1; dsDNA, one strand shown
ATF3;CEBPG = biological target: T1, ATF3;CEBPG (Homo sapiens;Homo sapiens, UniProt P18847;P53567 77-150;52-130, |)
T1 sequence 1: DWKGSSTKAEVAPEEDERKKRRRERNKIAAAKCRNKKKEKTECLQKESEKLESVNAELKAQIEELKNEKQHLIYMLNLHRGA
T1 sequence 2: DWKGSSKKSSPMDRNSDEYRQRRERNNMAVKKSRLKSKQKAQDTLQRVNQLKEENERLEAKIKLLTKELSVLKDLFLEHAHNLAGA

ATF3;CEBPA = ATF3;CEBPA (Homo sapiens;Homo sapiens, UniProt P18847;P49715 77-150;273-345, |)
JUN;CEBPG = JUN;CEBPG (Homo sapiens;Homo sapiens, UniProt P05412;P53567 243-316;52-130, |)
JUN;CEBPA = JUN;CEBPA (Homo sapiens;Homo sapiens, UniProt P05412;P49715 243-316;273-345, |)
BATF3;CEBPG = biological target: T2, BATF3;CEBPG (Homo sapiens;Homo sapiens, UniProt Q9NR55;P53567 26-99;52-130, |)
T2 sequence 1: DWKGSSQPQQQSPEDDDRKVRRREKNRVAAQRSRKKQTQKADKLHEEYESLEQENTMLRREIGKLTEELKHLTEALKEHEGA
T2 sequence 2: T1 sequence 2

BATF3;CEBPA = BATF3;CEBPA (Homo sapiens;Homo sapiens, UniProt Q9NR55;P49715 26-99;273-345, |)
ATF3;ATF3 = biological target: T3, ATF3;ATF3 (Homo sapiens;Homo sapiens, UniProt P18847;P18847 77-150;77-150, |)
T3 sequence 1: T1 sequence 1
T3 sequence 2: T1 sequence 1

JUNB;CEBPA = JUNB;CEBPA (Homo sapiens;Homo sapiens, UniProt P17275;P49715 259-332;273-345, |)
BATF;CEBPG = biological target: T4, BATF;CEBPG (Homo sapiens;Homo sapiens, UniProt Q16520;P53567 17-90;52-130, |)
T4 sequence 1: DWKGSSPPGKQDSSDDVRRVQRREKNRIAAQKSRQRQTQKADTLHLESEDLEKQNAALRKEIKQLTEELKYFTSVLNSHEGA
T4 sequence 2: T1 sequence 2

FOSL1;CEBPG = biological target: T5, FOSL1;CEBPG (Homo sapiens;Homo sapiens, UniProt P15407;P53567 96-169;52-130, |)
T5 sequence 1: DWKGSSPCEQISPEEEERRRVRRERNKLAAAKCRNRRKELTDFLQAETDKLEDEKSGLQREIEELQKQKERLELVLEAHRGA
T5 sequence 2: T1 sequence 2

FOS;CEBPG = FOS;CEBPG (Homo sapiens;Homo sapiens, UniProt P01100;P53567 128-201;52-130, |)
CEBPG;CEBPG = biological target: T6, CEBPG;CEBPG (Homo sapiens;Homo sapiens, UniProt P53567;P53567 52-130;52-130, |)
T6 sequence 1: T1 sequence 2
T6 sequence 2: T1 sequence 2

CEBPA;CEBPA = CEBPA;CEBPA (Homo sapiens;Homo sapiens, UniProt P49715;P49715 273-345;273-345, |)
JUN;ATF3 = JUN;ATF3 (Homo sapiens;Homo sapiens, UniProt P05412;P18847 243-316;77-150, |)
JUN;JUN = JUN;JUN (Homo sapiens;Homo sapiens, UniProt P05412;P05412 243-316;243-316, |)
ATF4;CEBPG = ATF4;CEBPG (Homo sapiens;Homo sapiens, UniProt P18848;P53567 269-346;52-130, |)
ATF4;CEBPA = ATF4;CEBPA (Homo sapiens;Homo sapiens, UniProt P18848;P49715 269-346;273-345, |)
ATF4;ATF4 = ATF4;ATF4 (Homo sapiens;Homo sapiens, UniProt P18848;P18848 269-346;269-346, |)
BATF3;ATF3 = biological target: T7, BATF3;ATF3 (Homo sapiens;Homo sapiens, UniProt Q9NR55;P18847 26-99;77-150, |)
T7 sequence 1: T2 sequence 1
T7 sequence 2: T1 sequence 1

BATF3;ATF4 = BATF3;ATF4 (Homo sapiens;Homo sapiens, UniProt Q9NR55;P18848 26-99;269-346, |)

Sequence of CEBPA;CEBPA (P49715 other isoform, or with tags, fused parts or gaps |, chain 1 of 2): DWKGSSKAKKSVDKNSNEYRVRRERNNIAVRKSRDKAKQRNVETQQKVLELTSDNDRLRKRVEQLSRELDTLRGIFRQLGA
Sequence of CEBPA;CEBPA (P49715 other isoform, or with tags, fused parts or gaps |, chain 2 of 2): as the sequence (P49715 other isoform, or with tags, fused parts or gaps |, chain 1 of 2) above
Sequence of BATF3;CEBPA (P49715 other isoform, or with tags, fused parts or gaps |): as the sequence (P49715 other isoform, or with tags, fused parts or gaps |, chain 1 of 2) above
Sequence of JUN;JUN (P05412 other isoform, or with tags, fused parts or gaps |, chain 1 of 2): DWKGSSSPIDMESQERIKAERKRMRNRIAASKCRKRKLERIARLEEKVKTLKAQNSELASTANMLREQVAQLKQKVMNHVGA
Sequence of JUN;JUN (P05412 other isoform, or with tags, fused parts or gaps |, chain 2 of 2): as the sequence (P05412 other isoform, or with tags, fused parts or gaps |, chain 1 of 2) above
Sequence of JUN;CEBPA (P05412 other isoform, or with tags, fused parts or gaps |, chain 1 of 2): as above
Sequence of JUN;CEBPA (P49715 other isoform, or with tags, fused parts or gaps |, chain 2 of 2): as the sequence (P49715 other isoform, or with tags, fused parts or gaps |, chain 1 of 2) above
Sequence of JUN;ATF3 (P05412 other isoform, or with tags, fused parts or gaps |): as the sequence (P05412 other isoform, or with tags, fused parts or gaps |, chain 1 of 2) above
Sequence of JUNB;CEBPA (P17275 other isoform, or with tags, fused parts or gaps |, chain 1 of 2): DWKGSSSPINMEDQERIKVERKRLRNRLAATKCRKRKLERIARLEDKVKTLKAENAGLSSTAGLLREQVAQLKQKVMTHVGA
Sequence of JUNB;CEBPA (P49715 other isoform, or with tags, fused parts or gaps |, chain 2 of 2): as the sequence (P49715 other isoform, or with tags, fused parts or gaps |, chain 1 of 2) above
Sequence of FOS;CEBPG (P01100 other isoform, or with tags, fused parts or gaps |): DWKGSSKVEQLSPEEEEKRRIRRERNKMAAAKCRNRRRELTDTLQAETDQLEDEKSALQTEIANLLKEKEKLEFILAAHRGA
Sequence of ATF4;ATF4 (P18848 other isoform, or with tags, fused parts or gaps |, chain 1 of 2): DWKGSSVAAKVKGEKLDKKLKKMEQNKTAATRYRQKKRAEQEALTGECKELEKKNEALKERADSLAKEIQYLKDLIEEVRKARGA
Sequence of ATF4;ATF4 (P18848 other isoform, or with tags, fused parts or gaps |, chain 2 of 2): as the sequence (P18848 other isoform, or with tags, fused parts or gaps |, chain 1 of 2) above
Sequence of ATF4;CEBPG (P18848 other isoform, or with tags, fused parts or gaps |): as the sequence (P18848 other isoform, or with tags, fused parts or gaps |, chain 1 of 2) above
Sequence of ATF4;CEBPA (P18848 other isoform, or with tags, fused parts or gaps |, chain 1 of 2): as above
Sequence of ATF4;CEBPA (P49715 other isoform, or with tags, fused parts or gaps |, chain 2 of 2): as the sequence (P49715 other isoform, or with tags, fused parts or gaps |, chain 1 of 2) above

Sequence	binding signal (ATF3;CEBPG)	binding signal (ATF3;CEBPA)	binding signal (JUN;CEBPG)	binding signal (JUN;CEBPA)	binding signal (BATF3;CEBPG)	binding signal (BATF3;CEBPA)	binding signal (ATF3;ATF3)	binding signal (JUNB;CEBPA)	binding signal (BATF;CEBPG)	binding signal (FOSL1;CEBPG)	binding signal (FOS;CEBPG)	binding signal (CEBPG;CEBPG)	binding signal (CEBPA;CEBPA)	binding signal (JUN;ATF3)	binding signal (JUN;JUN)	binding signal (ATF4;CEBPG)	binding signal (ATF4;CEBPA)	binding signal (ATF4;ATF4)	binding signal (BATF3;ATF3)	binding signal (BATF3;ATF4)
ATGACGTCAT	0.268 relative CSI intensity (max = 1)	1 relative CSI intensity (max = 1)	0.705 relative CSI intensity (max = 1)	1 relative CSI intensity (max = 1)	0.108 relative CSI intensity (max = 1)	0.0986 relative CSI intensity (max = 1)	1 relative CSI intensity (max = 1)	0.0515 relative CSI intensity (max = 1)	0.12 relative CSI intensity (max = 1)	0.43 relative CSI intensity (max = 1)	0.508 relative CSI intensity (max = 1)	0.00362 relative CSI intensity (max = 1)	0.015 relative CSI intensity (max = 1)	0.367 relative CSI intensity (max = 1)	1 relative CSI intensity (max = 1)	0.465 relative CSI intensity (max = 1)	0.584 relative CSI intensity (max = 1)	1 relative CSI intensity (max = 1)	0.146 relative CSI intensity (max = 1)	0.748 relative CSI intensity (max = 1)
ATGACGCAAT	1 relative CSI intensity (max = 1)	0.754 relative CSI intensity (max = 1)	1 relative CSI intensity (max = 1)	0.7 relative CSI intensity (max = 1)	0.954 relative CSI intensity (max = 1)	0.595 relative CSI intensity (max = 1)	0.0322 relative CSI intensity (max = 1)	1 relative CSI intensity (max = 1)	0.678 relative CSI intensity (max = 1)	1 relative CSI intensity (max = 1)	0.92 relative CSI intensity (max = 1)	0.307 relative CSI intensity (max = 1)	0.292 relative CSI intensity (max = 1)	0.267 relative CSI intensity (max = 1)	0.0387 relative CSI intensity (max = 1)	1 relative CSI intensity (max = 1)	0.929 relative CSI intensity (max = 1)		0.00445 relative CSI intensity (max = 1)	0.00858 relative CSI intensity (max = 1)
ATGATGCAAT	0.538 relative CSI intensity (max = 1)	0.655 relative CSI intensity (max = 1)	0.445 relative CSI intensity (max = 1)	0.679 relative CSI intensity (max = 1)	0.78 relative CSI intensity (max = 1)	0.725 relative CSI intensity (max = 1)	0.00513 relative CSI intensity (max = 1)	0.927 relative CSI intensity (max = 1)	0.553 relative CSI intensity (max = 1)	0.498 relative CSI intensity (max = 1)	0.64 relative CSI intensity (max = 1)	0.133 relative CSI intensity (max = 1)	0.124 relative CSI intensity (max = 1)	0.136 relative CSI intensity (max = 1)	0.00263 relative CSI intensity (max = 1)	0.965 relative CSI intensity (max = 1)	1 relative CSI intensity (max = 1)		0.00189 relative CSI intensity (max = 1)	0.00441 relative CSI intensity (max = 1)
ATGACGGAAT	0.0128 relative CSI intensity (max = 1)	0.105 relative CSI intensity (max = 1)	0.0184 relative CSI intensity (max = 1)	0.00425 relative CSI intensity (max = 1)	0.00179 relative CSI intensity (max = 1)		0.00639 relative CSI intensity (max = 1)	0.00413 relative CSI intensity (max = 1)	0.00661 relative CSI intensity (max = 1)		0.0215 relative CSI intensity (max = 1)			0.0994 relative CSI intensity (max = 1)	0.0116 relative CSI intensity (max = 1)	0.0162 relative CSI intensity (max = 1)	0.133 relative CSI intensity (max = 1)		0.00122 relative CSI intensity (max = 1)	0.00174 relative CSI intensity (max = 1)
CCTGACGTCA	0.0196 relative CSI intensity (max = 1)	0.18 relative CSI intensity (max = 1)		0.00973 relative CSI intensity (max = 1)	0.00277 relative CSI intensity (max = 1)	0.00253 relative CSI intensity (max = 1)	0.0945 relative CSI intensity (max = 1)	0.00467 relative CSI intensity (max = 1)	0.0162 relative CSI intensity (max = 1)		0.0189 relative CSI intensity (max = 1)			0.177 relative CSI intensity (max = 1)	0.0544 relative CSI intensity (max = 1)	0.0346 relative CSI intensity (max = 1)	0.127 relative CSI intensity (max = 1)	0.0219 relative CSI intensity (max = 1)	0.0499 relative CSI intensity (max = 1)	0.0241 relative CSI intensity (max = 1)
ATGACGTAAT	0.53 relative CSI intensity (max = 1)	0.606 relative CSI intensity (max = 1)	0.246 relative CSI intensity (max = 1)	0.286 relative CSI intensity (max = 1)	0.306 relative CSI intensity (max = 1)	0.226 relative CSI intensity (max = 1)	0.196 relative CSI intensity (max = 1)	0.144 relative CSI intensity (max = 1)	0.22 relative CSI intensity (max = 1)	0.318 relative CSI intensity (max = 1)	0.482 relative CSI intensity (max = 1)	0.0508 relative CSI intensity (max = 1)	0.0784 relative CSI intensity (max = 1)	0.313 relative CSI intensity (max = 1)	0.091 relative CSI intensity (max = 1)	0.652 relative CSI intensity (max = 1)	0.695 relative CSI intensity (max = 1)	0.00204 relative CSI intensity (max = 1)	0.0292 relative CSI intensity (max = 1)	0.048 relative CSI intensity (max = 1)
